This passage reports growth inhibition results from PubChem BioAssay (NCI).

This is part of a sample that, as a whole, favours compounds with a hit. Of some 79,000 tested, about 15% had one in any assay. Calls of active or inactive are those of the source. Rule as the data show it: active = growth inhibition above about 70%; inactive = the rest.

One assay can be described thus: NCI Yeast Anticancer Drug Screen. Data for the mec2-1 strain (AID 157). The note with it: S. cerevisiae mec2-1 strain, at 50.0 µM (retest, dose inferred, filed as 5.0), stronger effect = higher value. The method, boiled down: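 Each compound was tested on mec2-1 yeast, a strain altered in DNA damage repair or cell cycle control. Growth inhibition is reported relative to vehicle.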
For `CCC1(c2ccc(N3C(=O)c4ccccc4C3=O)cc2)CCC(=O)NC1=O` (stereo not given), the growth inhibition is -24% (inactive).
`CN(C)c1c([N+](=O)[O-])cc(N2C(=O)C=CC2=O)cc1[N+](=O)[O-]`: the growth inhibition was 98% (active).
For the compound `CCOC1(OCC)Oc2c(Cl)c(Cl)c(Cl)c(Cl)c2OC1(OCC)OCC`, the growth inhibition was 98% (active).
On to `CC(=O)NC1=C(Oc2ccccc2)C(=O)c2ccccc2C1=O`, for which the growth inhibition is 100% (active).
For the compound `CC1SC(=S)N(c2ccc(Cl)cc2)C1=O` (stereo not given), the growth inhibition is 31% (inactive).
With `CC(NNC(=S)N1CC2CCC(CC2)C1)c1cc2ccccc2cn1` (stereo not given), the growth inhibition is 99% (active).
For the compound `CCCCCCCCCCCCCC(=O)N1CCOCC1`, the growth inhibition was 100% (active).
The same measure, in the same setting: under `COC(O)C(=O)c1c2c(cc3c1CC1(Cc4cc5c(cc4C1)CCC5)C3)CCC2` (stereo not given) stands 99% (active).
For `CCC(=O)OCC(=O)c1ccc(-c2ccccc2)cc1`, the growth inhibition was 1% (inactive).
As to `CN(Cc1cnc2nc(N)nc(N)c2n1)c1ccc(C(=O)NC(CCC(=O)O)C(=O)O)cc1` (stereo not given), the growth inhibition was 79% (active).
As for `COc1ccc(C(=O)Nc2ccc(O)c(=O)cc2)cc1`, the growth inhibition was 59% (inactive).
For the compound `c1cc[c]([Sn]([NH]c2ncnc3[nH]cnc23)([NH]c2ncnc3[nH]cnc23)[c]2ccccc2)cc1`, the growth inhibition is 95% (active).
Regarding `CCCCCCCCCCCC1C(C#N)C(=O)NC(=O)C1C#N` (stereo not given), the growth inhibition was 92% (active).
On to `c1ccc(CSc2nnc3c4ccccc4c4ccccc4c3n2)cc1`, for which the growth inhibition was -22% (inactive).
The same measure, in the same setting: for `Cc1ccc(-n2cc(-c3ccc(Cl)cc3)c3c(N)ncnc32)cc1` the value was 97% (active); for `C[C@]12CCC3[C@@H](CC[C@@H]4c5nonc5CC[C@]34C)C1CCC(=O)N2` (stereo not given in full), 17% (inactive); for `CCN(CC)Cc1cc(N=Nc2c(O)ccc3c(N=Nc4ccc(O)c(CN(CC)CC)c4)c(O)ccc23)ccc1O`, 53% (inactive).
For the compound `CC(C)(C)c1ccc(OC(=O)Nc2ccc(Cl)cc2[N+](=O)[O-])c(Br)c1`, the growth inhibition is 9% (inactive).
Same read-out and setting: for `CCC(CCCN(CC)CCc1ccccc1)OC(=O)c1cc(OC)c(OC)c(OC)c1` (stereo not given) the value was 6% (inactive); for `CCN1/C(=C\c2cc[n+](CC)c3ccccc23)C=Cc2ccccc21`, 96% (active).
In the case of `CC1=C(C(=O)Nc2ccccc2C)C(c2ccc(Cl)c(Cl)c2)C(C(=O)Nc2ccccc2C)=C(C)N1`, the growth inhibition was 2% (inactive).
On to `Clc1ccc2nc3c(c(N4CCOCC4)c2c1)CCCC3`, for which the growth inhibition is 99% (active).
For the compound `N#Cc1cc2cccn2c2c1cnn2-c1ccccc1`, the growth inhibition is 4% (inactive).
On to `COc1cccc(C2c3cc4c(cc3OC(Nc3ccccc3)C2C)OCO4)c1O` (stereo not given), for which the growth inhibition is 95% (active).
On the same count and under the same terms, for `Nc1nc(-c2ccccc2)c(-c2ccccc2)c(-c2nc(N)nc(-c3ccccc3)c2-c2ccccc2)n1` the value was 16% (inactive); for `CCOC(C)c1ccccc1` (stereo not given), 99% (active).
Same read-out and setting: for `O=C1OC(CCCl)(c2ccccc2)CC1CN1CCOCC1` (stereo not given) the value was 90% (active).
Take `OC(Cc1ccccc1)(c1ccccc1)C(O)(Cc1ccccc1)c1ccccc1` (stereo not given): the growth inhibition was 54% (inactive).
Still for that read-out and setting: for `COc1ccc(N=N/N=c2\sc3cc(OC)ccc3n2C)cc1` the value was 46% (inactive); for `CCCCCC(CO)C(O)(C(F)(F)F)C(F)(F)F` (stereo not given), 7% (inactive); for `CC1=C(C(=O)Nc2ccccc2)C(c2ccccc2F)C(C(=O)Nc2ccccc2)=C(C)N1`, 11% (inactive).
With `CCOCCC(=O)NNc1ccccc1`, the growth inhibition is 36% (inactive).
Same read-out and setting: for `CCOC(=O)C(Br)C(Br)c1cccc([N+](=O)[O-])c1` (stereo not given) the value was 100% (active).
As for `Cc1ccc(-c2c(C#N)c(-c3ccccc3)n(NS(=O)(=O)c3ccc(C)cc3)c(=O)c2C#N)cc1`, the growth inhibition is 67% (inactive).
Regarding `CNC(=O)N1N[C@H](c2ccccc2)[C@@H]1c1ccccc1`, the growth inhibition was 50% (inactive).
Take `CCCCCCCCCN(CCCCCCCCC)CC(O)c1cc2c(c3ccccc13)CCCC2` (stereo not given): the growth inhibition was 96% (active).
For `O=C(O)C(c1ccc(Cl)cc1)c1ccc(Cl)cc1`, the growth inhibition is 98% (active).
Regarding `O=C1c2ccc3ccccc3c2CN2C(=O)CCC12` (stereo not given), the growth inhibition is 16% (inactive).
Regarding `CCCCCCCCCCCCCCCCNc1ccn(C2CC(OP(=O)(O)OCC3OC(n4cc(CC)c(=O)[nH]c4=O)CC3O)C(CO)O2)c(=O)n1` (stereo not given), the growth inhibition is 97% (active).
On to `Cc1cc(Cl)c(O)c(-c2cc(-c3cccc([N+](=O)[O-])c3)c3c(N)[nH]c(=S)nc3n2)c1`, for which the growth inhibition was 23% (inactive).

The assay is the same for the next values; noted with them: S. cerevisiae mec2-1 strain, at 50.0 µM, stronger effect = higher value.
Regarding `CCC1(c2ccc(N3C(=O)c4ccccc4C3=O)cc2)CCC(=O)NC1=O` (stereo not given), the growth inhibition is -13.2% (inactive).
For the compound `CN(C)c1c([N+](=O)[O-])cc(N2C(=O)C=CC2=O)cc1[N+](=O)[O-]`, the growth inhibition was 93.2% (active).
Turning to `CCOC1(OCC)Oc2c(Cl)c(Cl)c(Cl)c(Cl)c2OC1(OCC)OCC`, the growth inhibition was 98.9% (active).
In the case of `CC(=O)NC1=C(Oc2ccccc2)C(=O)c2ccccc2C1=O`, the growth inhibition was 97.8% (active).
Take `CC1SC(=S)N(c2ccc(Cl)cc2)C1=O` (stereo not given): the growth inhibition was 80.7% (active).
As for `CC(NNC(=S)N1CC2CCC(CC2)C1)c1cc2ccccc2cn1` (stereo not given), the growth inhibition was 97.4% (active).
Take `CCCCCCCCCCCCCC(=O)N1CCOCC1`: the growth inhibition is 99.7% (active).
Same read-out and setting: under `COC(O)C(=O)c1c2c(cc3c1CC1(Cc4cc5c(cc4C1)CCC5)C3)CCC2` (stereo not given) stands 80.5% (active).
As to `CCC(=O)OCC(=O)c1ccc(-c2ccccc2)cc1`, the growth inhibition is -3.7% (inactive).
On to `CN(Cc1cnc2nc(N)nc(N)c2n1)c1ccc(C(=O)NC(CCC(=O)O)C(=O)O)cc1` (stereo not given), for which the growth inhibition was 88% (active).
The same measure, in the same setting: for `COc1ccc(C(=O)Nc2ccc(O)c(=O)cc2)cc1` the value was 17.8% (inactive); for `c1cc[c]([Sn]([NH]c2ncnc3[nH]cnc23)([NH]c2ncnc3[nH]cnc23)[c]2ccccc2)cc1`, 47.6% (inactive).
On the same count and under the same terms, under `CCCCCCCCCCCC1C(C#N)C(=O)NC(=O)C1C#N` (stereo not given) stands 5.4% (inactive).
Take `c1ccc(CSc2nnc3c4ccccc4c4ccccc4c3n2)cc1`: the growth inhibition was -19.7% (inactive).
In the case of `Cc1ccc(-n2cc(-c3ccc(Cl)cc3)c3c(N)ncnc32)cc1`, the growth inhibition was 94.8% (active).
As to `C[C@]12CCC3[C@@H](CC[C@@H]4c5nonc5CC[C@]34C)C1CCC(=O)N2` (stereo not given in full), the growth inhibition was -4.95% (inactive).
The same measure, in the same setting: for `CCN(CC)Cc1cc(N=Nc2c(O)ccc3c(N=Nc4ccc(O)c(CN(CC)CC)c4)c(O)ccc23)ccc1O` the value was 85.4% (active); for `CC(C)(C)c1ccc(OC(=O)Nc2ccc(Cl)cc2[N+](=O)[O-])c(Br)c1`, 64.2% (inactive).
As to `CCC(CCCN(CC)CCc1ccccc1)OC(=O)c1cc(OC)c(OC)c(OC)c1` (stereo not given), the growth inhibition was 27.2% (inactive).
As for `CCN1/C(=C\c2cc[n+](CC)c3ccccc23)C=Cc2ccccc21`, the growth inhibition was 51.5% (inactive).
Regarding `CC1=C(C(=O)Nc2ccccc2C)C(c2ccc(Cl)c(Cl)c2)C(C(=O)Nc2ccccc2C)=C(C)N1`, the growth inhibition was 76.3% (active).
Same read-out and setting: for `Clc1ccc2nc3c(c(N4CCOCC4)c2c1)CCCC3` the value was 99.3% (active); for `N#Cc1cc2cccn2c2c1cnn2-c1ccccc1`, -6.8% (inactive); for `COc1cccc(C2c3cc4c(cc3OC(Nc3ccccc3)C2C)OCO4)c1O` (stereo not given), 55.1% (inactive).
Turning to `Nc1nc(-c2ccccc2)c(-c2ccccc2)c(-c2nc(N)nc(-c3ccccc3)c2-c2ccccc2)n1`, the growth inhibition is -6% (inactive).
As for `CCOC(C)c1ccccc1` (stereo not given), the growth inhibition was -5.85% (inactive).
The same measure, in the same setting: under `O=C1OC(CCCl)(c2ccccc2)CC1CN1CCOCC1` (stereo not given) stands 57.9% (inactive); under `OC(Cc1ccccc1)(c1ccccc1)C(O)(Cc1ccccc1)c1ccccc1` (stereo not given), 78.5% (active).
On to `COc1ccc(N=N/N=c2\sc3cc(OC)ccc3n2C)cc1`, for which the growth inhibition is 5.1% (inactive).
Still for that read-out and setting: under `CCCCCC(CO)C(O)(C(F)(F)F)C(F)(F)F` (stereo not given) stands 33.9% (inactive); under `CC1=C(C(=O)Nc2ccccc2)C(c2ccccc2F)C(C(=O)Nc2ccccc2)=C(C)N1`, 44% (inactive).
For `CCOCCC(=O)NNc1ccccc1`, the growth inhibition was 6% (inactive).
For the compound `CCOC(=O)C(Br)C(Br)c1cccc([N+](=O)[O-])c1` (stereo not given), the growth inhibition was 99.8% (active).
For the compound `Cc1ccc(-c2c(C#N)c(-c3ccccc3)n(NS(=O)(=O)c3ccc(C)cc3)c(=O)c2C#N)cc1`, the growth inhibition was 79.1% (active).
Consider `CNC(=O)N1N[C@H](c2ccccc2)[C@@H]1c1ccccc1`, for which the growth inhibition was 35% (inactive).
`CCCCCCCCCN(CCCCCCCCC)CC(O)c1cc2c(c3ccccc13)CCCC2` (stereo not given): the growth inhibition is 91% (active).
For `O=C(O)C(c1ccc(Cl)cc1)c1ccc(Cl)cc1`, the growth inhibition is 95.5% (active).
As to `O=C1c2ccc3ccccc3c2CN2C(=O)CCC12` (stereo not given), the growth inhibition was -6.6% (inactive).
For the compound `CCCCCCCCCCCCCCCCNc1ccn(C2CC(OP(=O)(O)OCC3OC(n4cc(CC)c(=O)[nH]c4=O)CC3O)C(CO)O2)c(=O)n1` (stereo not given), the growth inhibition was 12.8% (inactive).
With `Cc1cc(Cl)c(O)c(-c2cc(-c3cccc([N+](=O)[O-])c3)c3c(N)[nH]c(=S)nc3n2)c1`, the growth inhibition was 23.2% (inactive).
